Test [1] can be described thus: liver-stage malaria parasite growth inhibition, primary screen, cell-based, HepG2, luciferase luminescence, HepG2 viability (AID 624349; in the data active = parasite load remaining mostly below about 12%, no sharp cut-off; inactive = mostly above about 10%;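 also: 100% = mean of DMSO negative control wells on the same plate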). The note with it: P. berghei liver stage in HepG2, luciferase luminescence, concentration not given here; parasite load remaining: stronger effect = lower value; viability: measured here: HepG2 viability without parasites.
The nature of test [2]: stimulators of nuclear beta-catenin in C2C12, primary screen, imaging, WNT3A-conditioned medium, mouse C2C12, NPC library (AID 1117326; in the data active = nuclear beta-catenin stimulation mostly above about 4.2%, no sharp cut-off; inactive = mostly below about 10%). The note with it: stronger effect = higher value.
Test [3] can be described thus: stimulators of insulin release from INS-1E, primary screen, cell-based, 5 mM glucose, NPC library (AID 1117329;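 active = compound raises insulin release from rat beta cells at 5 mM glucose, no numeric limit stated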). The note with it: rat INS-1E insulin secretion, at 10 µM, stronger effect = higher value.
A short description of test [4]: growth inhibition of GSK3B-pretreated HCT116 cells – cell-based, CellTiter-Glo, 0.2 to 20 µM (AID 1117336;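 active = compounds lowering colon cancer cell viability after pretreatment blocking the GSK3B kinase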). The note with it: HCT116 viability after GSK3B inhibitor, at 20 µM, stronger effect = higher value. On the technique in general: In ATP-based viability assays light output follows the ATP content of the culture.
Test [5] in a line: inhibition of endothelial tube formation, primary screen, imaging, VEGF stimulated, CD31 staining, tube area, NPC library (AID 1117340;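 active = compound that reduces growth-factor-driven endothelial tube area in a mixed cell culture, no cutoff stated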). The note with it: VEGF-stimulated ADSC/ECFC co-culture, at 10 µM, stronger effect = higher value.
Test [6] in a line: glucagon-like peptide 1 release enhancers, primary assay, NCI-H716 cell line, NPC library (AID 1117341;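 active = compound raises GLP1 secretion from the human gut endocrine cells, with no numeric limit stated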). The note with it: NCI-H716 cells, at 10 µM, stronger effect = higher value.
Test [7] can be described thus: HCT116 colon cancer cell growth inhibition, primary screen, CellTiter-Glo luminescence, NPC library (AID 1117342;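 active = compounds that lower survival of HCT116 colon cancer cells in the luminescence readout, no numeric limit stated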). The following applies: at 20 µM (top of the series).
Test [8] in a line: CellTiter-Glo luminescent readout of SW480 viability loss, NPC library primary (AID 1117343;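 active = compounds that lower viability of the colon cancer cells in the luminescence readout, with no numeric limit stated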). The note with it: CellTiter-Glo luminescence; at 20 µM (top of the series) unless noted.
Test [9] in a line: decreased DLD-1 cellular survival, CellTiter-Glo luminescent readout, NPC compound collection, primary HTS (AID 1117346;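 active = compounds that lower survival of DLD-1 colon cancer cells in the luminescence readout, no cutoff given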). The note with it: DLD-1 viability, CellTiter-Glo luminescence; at 20 µM (top of the series).
A short description of test [10]: sensitizers of A549 cells to miR-34 induction, primary screen, imaging, A549 dox-inducible miR-34, nuclei and caspase counts (AID 1347080). The following applies: A549 miR-34 inducible, Hoechst nuclei count, 48 h.
Test [11] is described as follows: survival rescue of mitochondrial mutant cells in low glucose, primary screen, MELAS cybrids, Rieske KO mouse fibroblasts, CellTiter-Glo (AID 1508586;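 active = mean z-score across replicates of 1.96 or higher in either the MELAS or the Rieske mutant cell line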;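 also: z relative to plate mean and SD of compound and empty wells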).
The target in test [12] is NAD(+) hydrolase SARM1 (Homo sapiens) (UniProt Q6SZW1). Kind of test: SARM1 TIR NADase inhibitors, cell lysate, NAD-Glo luminescence (AID 1508614;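 active = compound whose remaining NAD level is above about 45 nM, limit read from the data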;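 also: higher remaining NAD means stronger inhibition of SARM1 NADase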). The note with it: SAM-TIR HEK293T lysate NADase, at 1 µM, stronger effect = higher value.
Sequence of NAD(+) hydrolase SARM1 (Homo sapiens) (Q6SZW1 whole entry, looked up): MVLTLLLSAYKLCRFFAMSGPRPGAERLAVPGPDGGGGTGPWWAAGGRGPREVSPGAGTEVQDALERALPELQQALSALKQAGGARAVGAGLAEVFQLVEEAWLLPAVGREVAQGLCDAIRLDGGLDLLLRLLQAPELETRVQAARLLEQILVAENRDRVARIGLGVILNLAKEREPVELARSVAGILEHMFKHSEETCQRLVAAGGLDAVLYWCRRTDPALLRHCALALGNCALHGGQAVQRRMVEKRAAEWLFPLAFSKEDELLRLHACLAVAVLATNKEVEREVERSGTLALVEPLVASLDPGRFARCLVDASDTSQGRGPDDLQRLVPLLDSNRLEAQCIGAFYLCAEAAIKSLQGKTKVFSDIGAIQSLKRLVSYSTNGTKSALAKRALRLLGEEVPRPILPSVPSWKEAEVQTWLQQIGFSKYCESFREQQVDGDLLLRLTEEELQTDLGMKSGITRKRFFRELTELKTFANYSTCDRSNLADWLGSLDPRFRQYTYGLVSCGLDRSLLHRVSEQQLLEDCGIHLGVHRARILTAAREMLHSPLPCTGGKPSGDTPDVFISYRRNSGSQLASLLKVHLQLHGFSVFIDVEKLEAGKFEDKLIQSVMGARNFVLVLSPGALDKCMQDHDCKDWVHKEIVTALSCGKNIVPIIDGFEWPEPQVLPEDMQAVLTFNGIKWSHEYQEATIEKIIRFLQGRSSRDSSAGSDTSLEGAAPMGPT
A short description of test [13]: viability rescue of complex I mutant cybrids, primary screen, cell-based, galactose medium, ATP luminescence (AID 1645843;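 active = z-score of at least 1.8 in each of two replicates, scored against plate mean and spread of sample wells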;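 also: positive z means more ATP and so rescue of galactose-driven cybrid death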). The note with it: complex I mutant cybrid cells, 72 h, stronger effect = higher value.
A short description of test [14]: growth inhibition of DIPG glioma cells, dose response, cell-based, JHH-DIPG-1, MIPE4.0, CellTiter-Glo, qHTS (AID 1347062; cut-off not given, nearly all actives have AC50 up to about 27 µM). The following applies: JHH-DIPG-1 viability, CellTiter-Glo ATP luminescence.
The nature of test [15]: growth inhibition of DIPG glioma cells, dose response, cell-based, SU-DIPG-IV, MIPE4.0, CellTiter-Glo, qHTS (AID 1347063; cut-off not given, nearly all actives have AC50 up to about 30 µM;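 also: compound exposure lasted 48 hours before the viability readout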). The note with it: SU-DIPG-IV viability, CellTiter-Glo ATP luminescence.
In test [16] the test system is Hepatitis C virus NS3 helicase. Kind of test: HCV NS3 helicase inhibitors, primary screen, biochemical, fluorescence polarization, LOPAC1280 library (AID 687035; in the data active = inhibition above about 37%). The following applies: Purified HCV NS3 helicase, Cy5-dT15 ssDNA binding fluorescence polarization; stronger effect = higher value; concentration not given here. In general terms: Polarisation of emitted light reports the rotation of a fluorescent probe.

A short description of test [17]: Cy5 fluorescence quenching or enhancement artefacts, artefact control for HCV NS3 helicase inhibitor project, biochemical, LOPAC1280 (AID 687037; call rule not given here). The note with it: Cy5-DNA-NS3h complex fluorescence interference counterscreen. A general note: Counterscreens check selectivity or assay interference.
Test [18] is described as follows: SU-DIPG-VI glioma cell viability, MIPE4.0 library, CellTiter-Glo luminescence, qHTS (AID 1347066; cut-off not given, nearly all actives have AC50 up to about 30 µM;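 also: cells exposed to compound for 48 hours before readout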). The following applies: CellTiter-Glo ATP luminescence.
A short description of test [19]: phospholipid biosynthesis inhibitors in animal cells, primary screen, cell-based, LOPAC library, screen 4 (AID 1347384; call rule not given here). The following applies: phospholipid biosynthesis inhibition screen, at 10 µM.
Where [20] appears, read: stronger effect = lower value, cell number ratio, induced over uninduced.
The mark [21] stands for this setting: measured here: relative caspase fold change +Dox/-Dox.
The mark [22] stands for this setting: measured here: total cells with miR-34 induction, stronger effect = lower value.
The mark [23] stands for this setting: measured here: total cells without miR-34 induction.
Setting [24] is: MELAS cybrid survival, CellTiter-Glo 48 h, stronger effect = higher value.
Where [25] appears, read: Rieske KO mouse fibroblast survival, CellTiter-Glo 72 h.

Several values for one entry are separate records, joined by “and”; a condition that tells them apart may be missing. Identical values can stand only once. Records with an inconclusive call do not appear. Activity calls are given as the source filed them.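 The calls were made as follows, unless noted: active = compounds whose cell count with miR-34 switched on is under 0.7 times the count with it off; inactive = the rest.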

Data on 5 compounds can be found in PubChem BioAssay.

A word on the viability: it is a read-out of living cells in per cent, often relative to untreated cells. For orientation: AC50 means the concentration at which the activity in the assay is half-maximal. As usually defined, the inhibition is the drop in the measured response relative to a control, in per cent.

For `CC(=O)O[C@@]12CO[C@@H]1C[C@H](O)[C@@]1(C)C(=O)[C@H](O)C3=C(C)[C@@H](OC(=O)[C@H](O)[C@@H](NC(=O)OC(C)(C)C)c4ccccc4)C[C@@](O)([C@@H](OC(=O)c4ccccc4)[C@H]21)C3(C)C`, the parasite load remaining in [1] was 80.3% (inactive). Also, in [1], the viability is 114%. For the same compound, the nuclear beta-catenin stimulation was 66.2% (active) in [2] (at 10 µM) and 49.3% in test [2] (stimulation, at 2 µM). In addition, in test [3], the insulin secretion stimulation was -0.6% (inactive). Also, the viability decrease in test [4] was 71.8% (active). In test [5], the tube area decrease was 98.1% (active). For the same compound, the GLP1 secretion stimulation in test [6] is -0.5% (inactive). Further, the inhibition of viability in [7] is 58.9% (active). Besides, the viability decrease (inhibition) in test [8] is 36.5% (active); in test [9], 31.8% (active). In addition, the fold change in test [10] (setting [20]) is 0.999 (inactive); in test [10] (setting [21]), 0.907. For the same compound, the cell count in [10] (setting [22]) and in [10] (setting [23]) was 2910 each time. The z-score in test [11] (setting [24]) is -1.22 (inactive); in test [11] (setting [25]), 0.541; in test [13], -0.435 (inactive). Further, in test [12], the remaining NAD is 10 nM (inactive).
Consider `COc1cccc(N(C)C(=S)Oc2ccc3c(c2)CCCC3)n1`, for which the nuclear beta-catenin stimulation in test [2] (at 10 µM) was 0.4% (inactive); in [2] (stimulation, at 2 µM), 0.4%. For the same compound, the insulin secretion stimulation in test [3] was -2.1% (inactive). In addition, the viability decrease in test [4] is 48.8% (inactive). Further, the tube area decrease in test [5] is 17.8% (inactive). For the same compound, the GLP1 secretion stimulation in test [6] was -2.3% (inactive). Besides, the inhibition of viability in [7] is 13.6% (inactive). The viability decrease (inhibition) in test [8] was 54.5% (active); in test [9] it was 55.4% (active). For the same compound, the compound was called inactive in test [14] and in [15]. Also, the z-score in test [11] (setting [24]) is 0.186 (inactive); in [11] (setting [25]), -0.761.
`CCC(C)(C)c1ccc(CC(C)CN2C[C@@H](C)O[C@@H](C)C2)cc1` (some centres not stated): in [1], the parasite load remaining is 32.9% (inactive). Besides, in [1], the viability was 99%. Besides, the nuclear beta-catenin stimulation in test [2] (at 10 µM) was 0.2% (inactive); in [2] (stimulation, at 2 µM), 0.5%. In [3], the insulin secretion stimulation is -2.9% (inactive). In test [4], the viability decrease was 23.9% (inactive). Further, in [5], the tube area decrease is -0.6% (inactive). In addition, in [6], the GLP1 secretion stimulation is 11.9% (inactive). For the same compound, in [7], the inhibition of viability was 10.2% (inactive). The viability decrease (inhibition) in test [8] is 83.9% (active); in test [9] it was 55.5% (active). Further, in test [14], the compound was called inactive. The fold change in test [10] (setting [20]) was 0.818 (inactive) and 0.902 (inactive); in test [10] (setting [21]) it was 0.996 and 1.18. Besides, the cell count in [10] (setting [22]) is 6710 and 9820; in [10] (setting [23]), 8200 and 10900. For the same compound, the z-score in test [11] (setting [24]) is -0.995 (inactive) and -0.921 (inactive); in test [11] (setting [25]), -0.654 and -0.53; in test [13], -1.82 (inactive). For the same compound, the remaining NAD in test [12] was 10 nM (inactive).
As to `CCCS(=O)c1ccc2nc(NC(=O)OC)[nH]c2c1` (configuration not stated), the parasite load remaining in test [1] is 34.6% (inactive). The viability in test [1] came out at 83%. For the same compound, the nuclear beta-catenin stimulation in [2] (at 10 µM) was 4.7% (inactive); in test [2] (stimulation, at 2 µM), -1.8%. Further, in [3], the insulin secretion stimulation is 0.2% (inactive). Also, the viability decrease in test [4] is 71.2% (active). Moreover, in test [5], the tube area decrease is 20.1% (inactive). In addition, the GLP1 secretion stimulation in test [6] is 0.6% (inactive). Further, in [7], the inhibition of viability is 65.2% (active). The viability decrease (inhibition) in test [8] is 87.9% (active); in test [9], 29.6% (inactive). Further, the AC50 in test [15] was 14.8 µM (active). For the same compound, the fold change was 0.922 (inactive) and 0.972 (inactive) in test [10] (setting [20]); 0.991 and 1.16 in [10] (setting [21]). For the same compound, the cell count in [10] (setting [22]) is 6780 and 6570; in test [10] (setting [23]), 7350 and 6760. Also, the z-score was -0.274 (inactive) and -0.499 (inactive) in test [11] (setting [24]); 0.419 and -0.334 in test [11] (setting [25]); 0.54 (inactive) in [13].
Take `CCOC(=O)Nc1ccc(NCc2ccc(F)cc2)nc1N`: the inhibition in test [16] is -3% (inactive). Besides, in test [17], the fluorescence ratio (interference) is 1 (inactive). Further, the nuclear beta-catenin stimulation in test [2] (at 10 µM) is 0.2% (inactive); in [2] (stimulation, at 2 µM) it was 2.4%. Also, the insulin secretion stimulation in test [3] is 1.9% (inactive). The viability decrease in [4] was 5.6% (inactive). The tube area decrease in test [5] was -7.5% (inactive). Further, in [6], the GLP1 secretion stimulation is -1.1% (inactive). In test [7], the inhibition of viability is 18.8% (inactive). The viability decrease (inhibition) in test [8] was 1.7% (inactive); in [9], 8.6% (inactive). Moreover, the call in [15], in test [18] and in test [19] was inactive. The fold change was 1.05 (inactive) and 0.965 (inactive) in test [10] (setting [20]); 0.797 and 0.68 in test [10] (setting [21]). Further, the cell count in test [10] (setting [22]) was 10200 and 8110; in test [10] (setting [23]), 9760 and 8410. Moreover, the z-score in [11] (setting [24]) was -0.196 (inactive); in test [11] (setting [25]), -0.17; in test [13], 1.55 (inactive).
